Compound activity from PubChem.
RBX1-CUL1 inh – human ROC1-CUL1 E3 ligase inhibition; P62877+Q13616; in vitro K48 di-Ub FRET, acceptor:donor ratio, 45 min; inhibition, % at 10 µM; hit rate 0.6% among 140,000; AID 1347404; in the data active = inhibition above about 25%
Target sequence (P62877 whole entry, looked up): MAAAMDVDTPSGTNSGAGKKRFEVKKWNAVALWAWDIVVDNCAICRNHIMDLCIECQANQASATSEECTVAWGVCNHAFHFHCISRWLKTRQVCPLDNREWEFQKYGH
Target sequence (Q13616 whole entry, looked up): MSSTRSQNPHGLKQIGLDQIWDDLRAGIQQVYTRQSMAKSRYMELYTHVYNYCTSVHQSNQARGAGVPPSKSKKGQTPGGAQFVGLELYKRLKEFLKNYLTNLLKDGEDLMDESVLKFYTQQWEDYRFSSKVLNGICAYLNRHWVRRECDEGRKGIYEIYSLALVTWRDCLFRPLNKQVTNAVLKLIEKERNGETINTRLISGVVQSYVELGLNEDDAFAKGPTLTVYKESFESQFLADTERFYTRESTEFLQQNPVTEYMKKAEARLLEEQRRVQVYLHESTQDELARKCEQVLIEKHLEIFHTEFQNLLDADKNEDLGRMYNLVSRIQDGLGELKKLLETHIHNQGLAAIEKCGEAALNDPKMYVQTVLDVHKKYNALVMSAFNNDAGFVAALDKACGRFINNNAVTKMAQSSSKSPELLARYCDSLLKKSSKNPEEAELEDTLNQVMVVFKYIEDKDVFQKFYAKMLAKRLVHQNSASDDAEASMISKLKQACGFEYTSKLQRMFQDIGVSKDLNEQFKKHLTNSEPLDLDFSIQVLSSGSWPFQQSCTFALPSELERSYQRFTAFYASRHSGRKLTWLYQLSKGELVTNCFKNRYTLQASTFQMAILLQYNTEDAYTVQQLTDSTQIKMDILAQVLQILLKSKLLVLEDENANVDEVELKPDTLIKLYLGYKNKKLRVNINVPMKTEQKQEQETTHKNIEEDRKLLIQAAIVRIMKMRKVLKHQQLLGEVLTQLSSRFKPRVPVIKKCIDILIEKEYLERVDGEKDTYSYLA
* hit, by the source's call. Many of the other results were omitted from the sample, so hits are more common in it than they were.

SMILES | RBX1-CUL1 inh
CCSc1nnc(NC(=O)c2cc(-c3ccc(C)o3)nc3ccccc23)s1 | 81*
O=C1C(=O)N(c2nnc(SCc3ccccc3Cl)s2)C(c2ccc(Cl)cc2)C1C(=O)c1cc2ccccc2o1 (stereo not drawn) | 29*
Cc1ccc(C(=O)c2coc3ccc(O)c(Cl)c23)cc1 | 0
O=C(Nc1ccc(-c2cccc(F)c2)cc1)C1CCCN(CC2CC2)C1 (stereo not drawn) | 1
CC(C)C(C(=O)O)n1c(O)c(C=C2C=Nc3ccccc32)sc1=S (stereo not drawn) | 25*
Cc1ccc(S(=O)(=O)Nc2ccccc2-c2ccccc2NS(=O)(=O)c2ccc(C)cc2)cc1 | 7
CCOC(=O)c1sc(N2C(=O)C=CC2=O)c(C#N)c1C | 72*
COc1cc(/C=C2/C(=O)N(c3ccc(Cl)c(Cl)c3)N=C2C)ccc1OCc1ccccc1 | 0
O=C(Nc1ccc(-c2cccc(F)c2)cc1)C1CCCN(Cc2nccs2)C1 (stereo not drawn) | 1
CCOc1ccc(NC(=O)c2cnn3c2N=C(c2cccc(OC)c2)CC3c2ccccc2)cc1 (stereo not drawn) | 9
Cc1ccc(-c2nn3c(-c4ccc(C)cc4)nnc3c3ccccc23)cc1 | 3
CCOC(=O)c1c(NC(=O)C(OC(C)=O)c2ccccc2)sc(C(=O)OC)c1C (stereo not drawn) | 1
COc1ccccc1N1C(=O)c2cccc3c(Nc4cccc(Cl)c4)c([N+](=O)[O-])cc(c23)C1=O | -6
O=C1NC(=O)N(c2ccc(Cl)cc2)C(=O)/C1=C\c1c2ccccc2cc2ccccc12 | 6
CCCCCC(=O)Nc1cccc(O)c1 | 0
CCOCc1nnc(NC(=O)Cc2ccccc2OC)s1 | 5
CCc1nnc(NC(=O)COC)s1 | 2
Cc1ccc(-c2cc(C(=O)Nc3ccccc3C(N)=O)c3ccccc3n2)o1 | 1
CCOc1ccc(NCc2ccc3c(c2)OCO3)cc1 | 12
O=C(Nc1ccc(Oc2ccccc2)cc1)c1ccncc1 | 4
Cc1nc(SCCN2CCOCC2)cc(-c2ccccc2)n1 | -3
Cc1c(Cl)cccc1N1C(=O)/C(=C/c2cn(CC(=O)O)c3ccccc23)C(=O)NC1=S | 81*
Cc1ccc(C)c(NC(=O)CN(C2CCCCC2)S(=O)(=O)c2ccccc2)c1 | 3
CCOC(=O)c1cc(-c2ccc(/C=C(\C#N)c3nc4ccc(C)cc4[nH]3)o2)ccc1Cl | -4
O=C1NN(c2ccc(Cl)cc2)C(=O)/C1=C/c1ccc(Br)cc1 | 53*
SMILES | RBX1-CUL1 inh
Cc1ccccc1/C=C/C(=O)C1C=C(Br)C=CC(=O)C1=O (stereo not drawn) | -2
COc1ccc(CC2(CCC(=O)NCC3OCCc4ccccc43)CCC(=O)N2)c(F)c1 (stereo not drawn) | -7
CC(=O)N1C=Cc2ccccc2C1C1c2ccccc2C=CN1C(C)=O (stereo not drawn) | 9
COc1ccc(-c2cc(-c3cccs3)nc(SC)c2C#N)cc1 | 1
Cc1cccc(N=C2S/C(=C\c3ccc(OCC(=O)O)cc3)C(=O)N2c2cccc(C)c2)c1 | 8
CC(=O)Nc1ccc(Oc2cc(NC(=O)c3ccccc3)cc([N+](=O)[O-])c2)cc1 | 7
CN1C(=O)/C(=C\c2ccc(-c3ccccc3C(=O)O)o2)SC1=S | 4
CCc1ccc(N2NC(=O)/C(=C/c3ccc(-c4ccc(S(=O)(=O)Nc5nccs5)cc4)o3)C2=O)cc1 | 93*
COc1cc(/C=C2/C(=O)NN(c3ccccc3)C2=O)cc(OC)c1O | 10
Cc1cc2oc(C(=O)N(Cc3ccc(Cl)cc3)C3CCS(=O)(=O)C3)c(C)c2cc1C (stereo not drawn) | 8
CCCN1C(=O)C(C#N)=C(C)/C(=C\c2ccc(-c3ccccc3)o2)C1=O | 8
Cc1ccccc1S(=O)(=O)NCCC(C)C | -7
Cc1ccc(C2C(C#N)C(=N)SC(=N)C2C#N)o1 (stereo not drawn) | 40*
COc1ccc2c(c1)-c1nc(NC(=O)c3ccccc3F)sc1CC2 | 2
COc1cc(N=CC2C(=O)OC(C)(C)OC2=O)c2ncccc2c1[N+](=O)[O-] | 1
O=C1NN(c2cccc(Cl)c2)C(=O)/C1=C/c1ccc(O)cc1 | 11
CCOc1cc(NC(=O)C(C(F)(F)F)C(F)(F)F)c(OCC)cc1NC(=O)c1ccccc1 | 67*
CCSc1nc2scc(-c3ccc(OC)cc3)c2c(=O)[nH]1 | 6
Cc1cc(OCCOc2ccc(Cl)cc2/C=C2\C(=O)NN(c3ccccc3)C2=O)ccc1Cl | 49*
COCC(=O)Oc1c(Sc2ccc(C)cc2)c(C)nn1C(C)(C)C | 59*
COc1cc(C2C3=C(CC(C)(C)CC3=O)N(Nc3ccccc3)C(=N)C2C#N)ccc1OCc1ccccc1 (stereo not drawn) | -5
CNC(=O)c1cc(-c2cccc(-c3ccn[nH]3)c2)ccc1Cl | 11
O=C(Cn1cnnn1)N1CCN(c2ccccc2)CC1 | 8
CCCC(C(=O)O)N1C(=O)/C(=C/c2ccc(F)cc2)SC1=S (stereo not drawn) | 7
Oc1ccc(/C=N/Nc2nc(N3CCCC3)nc(N3CCCC3)n2)cc1Cl | 9
SMILES | RBX1-CUL1 inh
CC(=O)Nc1ccc(-n2c(C)cc(C=C3C(=O)c4ccccc4C3=O)c2C)cc1 | 5
CCCCCCOc1ccc(/C(CCCCC/C(=N\O)c2ccc(OCCCCCC)cc2)=N\O)cc1 | -3
COc1cccc(C2C(C(=O)Nc3ccc(Cl)cc3)C(C)=Nc3nc4ccccc4n32)c1 (stereo not drawn) | 4
CCN1C(=O)/C(=C/c2cc(OC)c(OCC(=O)O)cc2Br)SC1=Nc1ccc(OC)cc1 | 7
Cc1ccc(NC(=O)Cc2ccccc2F)cc1O | 5
Cc1nn2c(C)csc2nc1=O | 0
O=C1c2cccc3cccc(c23)C(=O)C1Sc1ccccc1 | 99*
CO/N=C1/CCCC2=NC(=O)C=CC21 (stereo not drawn) | 4
Cn1ncc([N+](=O)[O-])c1C1C(=O)Nc2ccccc2C1=O (stereo not drawn) | 4
CCOC(=O)c1nnn(Cc2ccccc2Cn2nnc(C(=O)OCC)c2C(=O)OCC)c1C(=O)OCC | 1
CCSc1nc2sc(C)c(C)c2c(=O)[nH]1 | -7
COc1nc(-c2ccccc2)nc(C)c1C | -6
Cc1nonc1CN(C)C(=O)Cc1c2c(n(CC(C)C)c1C)CC(C)(C)CC2=O | 12
O=C(O)CSC1=C(SCC(=O)O)C(=O)C(SCC(=O)O)=C(SCC(=O)O)C1=O | 102*
CCOc1ccc(NC(=O)CSc2nnc(COc3cccc(C)c3)n2CC)cc1 | -5
O=C(Nc1ccc(F)cc1)N1CCN(c2ccc(Cl)cc2)CC1 | 0
CCOC(=O)c1c2c(n(CC(=O)c3ccc(Br)cc3)c1C)C(=O)C(=O)c1ccccc1-2 | -3
CCn1ccnc1CN1CCCC(CCc2ccccc2F)C1 (stereo not drawn) | -2
C=CCOc1ccc(Br)cc1/C=C/c1[nH]c(=O)[nH]c(=O)c1[N+](=O)[O-] | 42*
O=S(=O)(Nc1ccc2ccccc2c1)c1c(Cl)cccc1Cl | 0
Cc1ccccc1OCC(=O)NC(C)C(=O)N/N=C\c1ccc2c(c1)n(C)c(=O)n2C (stereo not drawn) | 9
O=C1NN(c2cccc(Cl)c2)C(=O)/C1=C\c1ccc(-c2ccc(C(=O)O)c(Cl)c2)o1 | 44*
O=C(Oc1cc(=O)n(-c2ccccc2)c(-c2ccccc2)n1)c1ccc(Cl)cc1Cl | 4
O=C1NN(c2ccccc2)C(=O)/C1=C/c1cc(Cl)ccc1OCCCOc1ccccc1 | 4
O=C(O)c1ccc2c(c1)C1C=CCC1C(C1CC=CCC1)N2 (stereo not drawn) | 101*
CCOC(=O)C1=C(c2ccccc2)N=c2s/c(=C/c3ccccc3O)c(=O)n2C1c1ccc2c(c1)OCO2 (stereo not drawn) | 0
O=C1c2cc(S(=O)(=O)O)ccc2C(=O)c2c(Cl)cccc21 | -3
O=C(N/N=C/CCc1ccccc1)c1ccco1 | -7
O=C(Nc1ccc(Br)c2cccnc12)c1cc(F)c(F)cc1Cl | 4
